Reference: PubChem BioAssay AID1159580 (chemical genetic matrix, 2015)
Out of some 5,500 compounds screened, about 2,000 (36%) were called active. Inconclusive results (about 18%) are left out. Cut-off read from the data, not from the text of the source: active = normalized growth mostly below about 0.91 (no sharp cut-off); inconclusive = no clear call, values can overlap the other calls; inactive = mostly above about 0.92. Some of the results follow.

Assay: chemical genetic growth profiling, strain panel (AID 1159580);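 note: tested at 20 µM; growth read once vehicle control cultures reached saturation at 30 °C; 1 = growth at the plate median or of vehicle wells; lower values mean less growth of the strain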
Settings: S. cerevisiae deletion strains, growth OD

Measured: normalized growth

CCOC(=O)c1c(C)n(-c2ccccc2)c2ccc(O)cc12
inactive: locus YAL013W, strain DEP1, active compounds read low 0.998 | locus YBR229C, strain ROT2, active compounds read low 1 | locus YDL101C, strain DUN1, active compounds read low 0.995 | locus YDR150W, strain NUM1, active compounds read low 1 | locus YEL061C, strain CIN8, active compounds read low 0.965 | locus YGR078C, strain PAC10, active compounds read low 0.995 | locus YHR030C, strain SLT2, active compounds read low 0.923 | locus YHR087W, strain rtc3, active compounds read low 0.993 | locus YJR043C, strain POL32, active compounds read low 1.03 | locus YJR075W, strain HOC1, active compounds read low 0.989 | locus YLR039C, strain RIC1, active compounds read low 1.02 | locus YLR058C, strain SHM2 (second series), active compounds read low 0.985 | locus YLR085C, strain ARP6, active compounds read low 0.931 | locus YLR262C, strain YPT6, active compounds read low 0.984 | locus YML094W, strain GIM5, active compounds read low 0.94 | locus YMR219W, strain ESC1, active compounds read low 0.999 | locus YMR263W, strain SAP30, active compounds read low 0.956 | locus YNL128W, strain TEP1, active compounds read low 0.99 | locus YNL153C, strain GIM3, active compounds read low 0.976 | locus YNL322C, strain KRE1, active compounds read low 0.998 | locus YNR030W, strain Alg12, active compounds read low 0.963 | locus YPL055C, strain LGE1, active compounds read low 0.982 | locus YPL241C, strain CIN2, active compounds read low 0.979 | locus YPR135W, strain CTF4, active compounds read low 0.911
